Source: PubChem BioAssay (EPA / NIEHS)
Values joined by “and” are separate entries in the source; they are usually repeats but may differ in a detail not shown here. Identical values can stand only once. A structure can be active in one record and inactive in another. Active and inactive are the calls of the source. Rule for the calls: active = hit-call score of the fitted dose curve at least 0.9, where 1 is the maximum; inactive = score below 0.9.

Legend:
[1] = read-out: Matrix Metallopeptidase 1 (MMP1), MMP1 (gene 4312); test: BSK_BF4T_MMP1: BioMAP Diversity Plus: BF4T Assay for Matrix Metallopeptidase 1 (MMP1) Biomarker Activity (AID 2284270); settings: primary human bronchial epithelial cells with fibroblasts
Method in brief: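 MMP-1 quantified by ELISA in primary human bronchial epithelial/dermal fibroblast co-cultures, 24 hours post-dosing, with DMSO as baseline; parallel sulforhodamine B staining (560 nm) tracks overt cytotoxicity.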

[2] = read-out: Tissue plasminogen activator (tPA), PLAT (gene 5327); test: BSK_BF4T_tPA: BioMAP Diversity Plus: BF4T Assay for Tissue plasminogen activator (tPA) Biomarker Activity (AID 2284272); settings: primary human bronchial epithelial cells with fibroblasts
Method in brief: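 tPA level quantified by ELISA at 24 h post-treatment in bronchial epithelial/dermal fibroblast co-cultures, gain of signal scored against DMSO baseline. Parallel cultures stained with 0.1% SRB (560 nm) to flag overt cytotoxicity.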

[3] = read-out: Plasminogen Activator Inhibitor-1 (PAI1), SERPINE1 (gene 5054); test: BSK_BF4T_PAI1: BioMAP Diversity Plus: BF4T Assay for Plasminogen Activator Inhibitor-1 (PAI1) Biomarker Activity (AID 2284273); settings: primary human bronchial epithelial cells with fibroblasts
Method in brief: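 PAI-1 levels quantified by ELISA 24 h post-dosing in bronchial epithelial cell plus dermal fibroblast cultures. Signal gain referenced to DMSO baseline. Sulforhodamine B total-protein staining of parallel wells checked cytotoxicity.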

[4] = BSK_BF4T_SRB: Viability Assessment in the BioMAP Diversity Plus: BF4T Assay (AID 2284274); settings: primary human bronchial epithelial cells with fibroblasts
Method in brief: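 Cytotoxicity measured as total protein: cells fixed with 10% TCA, stained with 0.1% SRB, read at 560 nm. Bronchial epithelial/dermal fibroblast co-culture, 24 h after dosing, with positive-direction fitting relative to DMSO.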

[5] = read-out: urokinase Plasminogen Activator (uPA), PLAU (gene 5328); test: BSK_BF4T_uPA: BioMAP Diversity Plus: BF4T Assay for urokinase Plasminogen Activator (uPA) Biomarker Activity (AID 2284275); settings: primary human bronchial epithelial cells with fibroblasts
Method in brief: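 uPA levels measured by ELISA at 24 hours in BF4T cultures (bronchial epithelial cells plus dermal fibroblasts) and compared with DMSO; cytotoxicity tracked in parallel cultures by sulforhodamine B staining.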

[6] = read-out: Matrix Metallopeptidase 9 (MMP9), MMP9 (gene 4318); test: BSK_BF4T_MMP9: BioMAP Diversity Plus: BF4T Assay for Matrix Metallopeptidase 9 (MMP9) Biomarker Activity (AID 2284276); settings: primary human bronchial epithelial cells with fibroblasts
Method in brief: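 MMP-9 levels were measured by ELISA after 24 h exposure of bronchial epithelial cell/dermal fibroblast co-cultures, with DMSO as baseline. Parallel cultures were stained with 0.1% SRB after TCA fixation, read at 560 nm, to flag overt cytotoxicity.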

[7] = read-out: Interleukin-8 (IL8), CXCL8 (gene 3576); test: BSK_IMphg_IL8: BioMAP Diversity Plus: IMphg Assay for Interleukin-8 (IL8) Biomarker Activity (AID 2284277); settings: primary human endothelial cells with macrophages
Method in brief: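 IL-8 levels were measured by ELISA 24 h after dosing in primary human venular endothelial cell–macrophage cultures, referenced to DMSO; parallel SRB staining monitored overt cytotoxicity.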

[8] = read-out: Intercellular Adhesion Molecule 1 (ICAM1), ICAM1 (gene 3383); test: BSK_BE3C_ICAM1: BioMAP Diversity Plus: BE3C Assay for Intercellular Adhesion Molecule 1 (ICAM1) Biomarker Activity (AID 2284278); settings: primary human bronchial epithelial cells
Method in brief: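 ELISA read-out of ICAM-1 on human lung bronchial epithelial primary cells, 24 h post-dosing; positive-direction curve fit, DMSO = baseline. SRB total-protein staining of parallel cultures flagged overt cytotoxicity.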

[9] = read-out: Interleukin-8 (IL8), CXCL8 (gene 3576); test: BSK_BE3C_IL8: BioMAP Diversity Plus: BE3C Assay for Interleukin-8 (IL8) Biomarker Activity (AID 2284280); settings: primary human bronchial epithelial cells
Method in brief: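 Primary human bronchial epithelial cells (BE3C system) were exposed to test chemical for 24 h, and IL-8 levels were then measured by ELISA. Activity was fitted in the positive (gain-of-signal) direction against a DMSO negative-control baseline.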

[10] = read-out: Epidermal growth factor receptor (EGFR), EGFR (gene 1956); test: BSK_BE3C_EGFR: BioMAP Diversity Plus: BE3C Assay for Epidermal growth factor receptor (EGFR) Biomarker Activity (AID 2284281); settings: primary human bronchial epithelial cells
Method in brief: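 Human primary bronchial epithelial cells were exposed to compound for 24 h, and cell-surface EGFR was then quantified by ELISA. Activity was fitted in the positive direction against the DMSO vehicle baseline.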

KRT18 (gene 3875) = test: BSK_BE3C_Keratin818: BioMAP Diversity Plus: BE3C Assay for Keratin 818 Biomarker Activity (AID 2284282); settings: primary human bronchial epithelial cells
Method in brief: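 ELISA read-out of Keratin 8/18 in BE3C human bronchial epithelial cultures, 24 h post-dosing; positive-direction fit vs DMSO baseline.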

[11] = read-out: Matrix Metallopeptidase 9 (MMP9), MMP9 (gene 4318); test: BSK_BE3C_MMP9: BioMAP Diversity Plus: BE3C Assay for Matrix Metallopeptidase 9 (MMP9) Biomarker Activity (AID 2284283); settings: primary human bronchial epithelial cells
Method in brief: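 Human primary bronchial epithelial cells in the BE3C system were dosed with compound for 24 h. MMP-9 was measured by ELISA, and the positive-direction response was fitted relative to DMSO as baseline. Parallel SRB staining gauged cytotoxicity.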

[12] = read-out: Plasminogen activator inhibitor-1 (PAI1), SERPINE1 (gene 5054); test: BSK_CASM3C_PAI1: BioMAP Diversity Plus: CASM3C Assay for Plasminogen activator inhibitor-1 (PAI1) Biomarker Activity (AID 2284284); settings: primary human coronary artery smooth muscle cells
[13] = read-out: Monocyte Chemoattractant Protein-1 (MCP1), CCL2 (gene 6347); test: BSK_hDFCGF_MCP1: BioMAP Diversity Plus: hDFCGF Assay for Monocyte Chemoattractant Protein-1 (MCP1) Biomarker Activity (AID 2284285); settings: primary human foreskin fibroblasts
Method in brief: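 MCP-1 ELISA readout was taken 24 hours after dosing primary human dermal fibroblasts in the hDFCGF system, with DMSO as baseline. Parallel sulforhodamine B staining of total protein tracked overt cytotoxicity.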

[14] = read-out: Vascular cell adhesion molecule 1 (VCAM1), VCAM1 (gene 7412); test: BSK_IMphg_VCAM1: BioMAP Diversity Plus: IMphg Assay for Vascular cell adhesion molecule 1 (VCAM1) Biomarker Activity (AID 2284286); settings: primary human endothelial cells with macrophages
Method in brief: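 ELISA read-out of VCAM-1 on venular endothelial cell/macrophage co-cultures at 24 h post-treatment, with DMSO as baseline and positive-direction fitting. Parallel sulforhodamine B total-protein staining (560 nm) served as the overt cytotoxicity measure.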

[15] = read-out: Intercellular Adhesion Molecule 1 (ICAM1), ICAM1 (gene 3383); test: BSK_hDFCGF_ICAM1: BioMAP Diversity Plus: hDFCGF Assay for Intercellular Adhesion Molecule 1 (ICAM1) Biomarker Activity (AID 2284287); settings: primary human foreskin fibroblasts
Method in brief: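 ICAM-1 ELISA readout 24 h after dosing, DMSO as baseline, in human dermal foreskin fibroblast cultures. Cytotoxicity checked in parallel wells by SRB staining (0.1% SRB, 10% TCA fixation, 560 nm).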

CD40, CD40 (gene 958) = test: BSK_IMphg_CD40: BioMAP Diversity Plus: IMphg Assay for CD40 Biomarker Activity (AID 2284288); settings: primary human endothelial cells with macrophages
Method in brief: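 ELISA read-out of cell-surface CD40 at 24 h in human venular endothelial cell/macrophage co-cultures. Activity fitted in the positive direction against DMSO; parallel SRB staining (560 nm) gauges overt cytotoxicity.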

[16] = read-out: TIMP metallopeptidase inhibitor 2 (TIMP2), TIMP2 (gene 7077); test: BSK_hDFCGF_TIMP2: BioMAP Diversity Plus: hDFCGF Assay for TIMP metallopeptidase inhibitor 2 (TIMP2) Biomarker Activity (AID 2284289); settings: primary human foreskin fibroblasts
Method in brief: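 Primary human foreskin fibroblasts in the hDFCGF system, dosed for 24 h; TIMP-2 level measured by ELISA, fitted in the positive direction against DMSO; cytotoxicity checked in parallel by sulforhodamine B total protein staining.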

Measured: AC50

C=CC(=O)OCC(F)(F)C(F)(F)C(F)(F)COC(=O)C=C
inactive: [1] | [10] | KRT18 (gene 3875) | [16]
active: [1] 50.2 µM | [2] 8.12 µM | [3] 20.7 µM and 23.4 µM | [4] 43.4 µM and 47.1 µM | [5] 30 µM and 25.7 µM | [6] 21.5 µM and 21.8 µM | [7] 50.7 µM and 45.9 µM | [8] 38.5 µM and 35.5 µM | [9] 13.2 µM and 8.09 µM | [11] 8.23 µM and 8.72 µM | [12] 46 µM and 48.8 µM | [13] 2.84 µM and 2.59 µM | [14] 35 µM and 40 µM | [15] 2.6 µM and 2.45 µM | CD40, CD40 (gene 958) 22.6 µM and 23.9 µM

OCCCCC(F)(F)C(F)(F)C(F)(F)C(F)(F)F
inactive: all assays above

OCCCC(F)(F)C(F)(F)C(F)(F)C(F)(F)C(F)(F)C(F)(F)C(F)(F)C(F)(F)F
active: [1] 49 µM and 45.1 µM | [2] 22.1 µM and 21 µM | [3] 20.7 µM and 30 µM | [4] 31.6 µM and 29.4 µM | [5] 22.5 µM and 19.4 µM | [6] 30 µM and 17.2 µM | [8] 47 µM and 47.6 µM | [9] 11.4 µM and 8.23 µM | [10] 33 µM and 21.3 µM | KRT18 (gene 3875) 39.6 µM and 42.8 µM | [11] 50 µM and 48.2 µM | [12] 48.3 µM and 45.4 µM | [13] 7.74 µM and 7.47 µM | [14] 18 µM and 17.8 µM | [15] 15.3 µM and 9.92 µM | CD40, CD40 (gene 958) 10.1 µM and 10.9 µM | [16] 19 µM and 14.6 µM
inactive: [7]

O=S(=O)(O)CCC(F)(F)C(F)(F)C(F)(F)C(F)(F)F
inactive: all assays above

O=C(O)C(F)(F)C(F)(F)C(F)(F)C(=O)O
inactive: [1] | [2] | [3] | [4] | [5] | [6] | [7] | [8] | [9] | [10] | KRT18 (gene 3875) | [11] | [12] | [13] | [14] | [15] | CD40, CD40 (gene 958) | [16]
active: CD40, CD40 (gene 958) 43.1 µM

CO[Si](C)(CCC(F)(F)C(F)(F)C(F)(F)C(F)(F)C(F)(F)C(F)(F)F)OC
inactive: all assays above
